# PubChem BioAssay (NCATS)
# Records with an inconclusive call do not appear. Where a call stands in place of a potency, no number is given. Unmarked numbers belong to inactive results. Active and inactive are the calls of the source. Calls follow the shape of the dose curve; as a rule, active = well fitted curve in the direction sought with a large enough effect; inconclusive = small, poorly fitted or top-dose-only effect, or another doubt; inactive = no such curve, though single readings can be large; an effect the other way counts as inactive or inconclusive.
# Columns and labels:
# [1] = target: Calcium and integrin-binding protein 1 (Homo sapiens) (UniProt Q99828); test: Primary qHTS for Identification of Calcium Integrin Binding Protein 1 (CIB1) Competitor (AID 1508620); conditions: CIB1-GST / FITC-alphaIIb peptide fluorescence polarization; series mostly up to 57.7 µM;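 also: GST tagged CIB1 binding a fluorescein labelled alphaIIb integrin peptide tracer; top concentration of the series differs between compounds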
# Summary of the method: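 Fluorescence polarization competition: CIB1-GST (1 uM final) preincubated with compound 15 min at room temperature, then FITC-labeled alphaIIb peptide (100 nM final) added for another 15 min. Polarization read at Ex 480/Em 540.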
# [2] = Primary qHTS for small molecule stabilizers of the endoplasmic reticulum resident proteome: Secreted ER Calcium Modulated Protein (SERCaMP) assay (AID 1508630); conditions: SH-SY5Y GLuc-SERCaMP (Gaussia luciferase released on ER calcium loss) secretion, thapsigargin, luminescence; series mostly up to 38.4 µM
# Summary of the method: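 The SH-SY5Y reporter protocol was run at 3 concentrations up to 38.3 uM (primary) or 11 concentrations (follow-up): 16 h compound, 100 nM thapsigargin for 4 h, then extracellular luciferase luminescence.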
# [3] = Counterscreen qHTS for small molecule stabilizers of the endoplasmic reticulum resident proteome: GLuc-NoTag assay (AID 1508627); conditions: Gaussia luciferase NoTag secretion counterscreen, luminescence, thapsigargin 100 nM for final 4 h; series mostly up to 76.4 µM
# Summary of the method: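 Secreted GLuc lacking the SERCaMP modification is measured in SH-SY5Y cells exposed to compound for 19 h and then to thapsigargin (100 nM, 4 h) to deplete ER calcium; hits retested at 11 concentrations, up to 76.6 uM.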
# [4] = Cell Viability qHTS for small molecule stabilizers of the endoplasmic reticulum resident proteome (AID 1508629); conditions: cell viability counter-screen, 100 nM thapsigargin for final 4 h;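 also: human SH-SY5Y neuroblastoma cells carrying the GLuc-SERCaMP reporter; compound exposure about 46 h in total before the viability read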
# [5] = Confirmatory qHTS for small molecule stabilizers of the endoplasmic reticulum resident proteome: Secreted ER Calcium Modulated Protein (SERCaMP) assay (AID 1508628); conditions: SERCaMP secreted luciferase ER calcium/proteostasis reporter; series mostly up to 76.3 µM; also: nearly all actives have a fitted effect of over 40% in size
# Summary of the method: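 GLuc-SERCaMP-expressing SH-SY5Y cells, pretreated 16 h with compound, are challenged with thapsigargin to empty ER calcium stores; after 4 h, coelenterazine is added directly to the medium and luminescence is imaged.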
# Sequence of Calcium and integrin-binding protein 1 (Homo sapiens) (Q99828 whole entry, looked up): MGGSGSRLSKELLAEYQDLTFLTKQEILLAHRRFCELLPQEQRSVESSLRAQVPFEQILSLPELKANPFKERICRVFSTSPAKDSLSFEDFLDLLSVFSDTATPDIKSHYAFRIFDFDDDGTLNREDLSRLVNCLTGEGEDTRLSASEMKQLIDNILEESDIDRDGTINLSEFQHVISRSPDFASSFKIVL
compound,measurement,setting,value
CCN1C[C@]2(OC(=O)c3ccccc3NC(C)=O)CC[C@H](OC)[C@@]34[C@H]5CC6[C@@H](OC)C[C@](O)(C(C[C@@H]23)[C@@H]14)[C@@]5(O)[C@@H]6OC,outcome,[1],inactive
same,Potency,[2],inactive
Clc1ccccc1C(c1ccccc1)(c1ccccc1)n1cccn1,outcome,[1],inactive
same,Potency,[2],inactive
COC[C@H]1OC(=O)c2coc3c2[C@@]1(C)C1=C(C3=O)[C@@H]2CC[C@H](O)[C@@]2(C)C[C@@H]1OC(C)=O,outcome,[1],inactive
same,Potency,[2],inactive
O=S(=O)(F)Cc1ccccc1,outcome,[1],inactive
same,Potency,[2],inactive
CC(=CCCC1=CCC(C2=CC(=O)OC2O)OC1O)CCC1=C(C)CCCC1(C)C (stereo not drawn),outcome,[1],inactive
same,Potency,[2],inactive
Cc1ccccc1-n1c(Cn2cnc3c(N)ncnc32)nc2cccc(C)c2c1=O,outcome,[1],inactive
same,Potency,[2],inactive
COc1ccc2c(c1)CN(C)CC2c1ccc(Cl)c(Cl)c1 (stereo not drawn),outcome,[1],inactive
same,Potency,[2],inactive
C=C[C@@H]1CN2CCC1C[C@H]2[C@H](O)c1ccnc2ccccc12 (stereo partly drawn),outcome,[1],inactive
same,Potency,[2],inactive
CC[C@H]1C=CC=CC[C@@H](C)[C@H](O)[C@@](C)(O)C(=O)[C@@H](C)[C@H](O)[C@@H](C)C(=O)[C@@H](C)[C@H](O)[C@@H](C)C=CC(=O)O[C@@H]2[C@@H](C)[C@H](CC1)O[C@]1(CC[C@H](C)[C@H](C[C@@H](C)O)O1)[C@H]2C,outcome,[1],inactive
same,Potency,[2],inactive
CN[C@@H]1Cc2cccc3[nH]c(=O)n(c23)C1,outcome,[1],inactive
same,Potency,[2],inactive
CC[C@@H]1[C@@H](C)O[C@@](O)([C@@H](C)[C@H](O)[C@H](C)[C@H]2OC(=O)C=CC=C[C@@H](C)[C@@H]([C@@H](C)[C@@H](O)[C@H](C)[C@@]3(O)C[C@H](O[C@H]4C[C@H](O)[C@H](O)[C@H](C)O4)[C@H](CC)[C@@H](C)O3)OC(=O)C=CC=C[C@@H]2C)C[C@H]1O[C@H]1C[C@H](O)[C@H](O)[C@H](C)O1,outcome,[1],inactive
same,Potency,[2],inactive
CC=C(C)C(=O)N[C@@H](c1ccccc1)[C@@H](O)C(=O)O[C@H]1C[C@@]2(O)[C@@H](OC(=O)c3ccccc3)[C@@H]3[C@]4(OC(C)=O)CO[C@@H]4C[C@H](O)[C@@]3(C)C(=O)[C@H](OC(C)=O)C(=C1C)C2(C)C,outcome,[1],inactive
same,Potency,[2],inactive
C=C[C@@H]1CN2CCC1C[C@@H]2[C@@H](O)c1ccnc2ccccc12 (stereo partly drawn),outcome,[1],inactive
same,Potency,[2],inactive
C[C@@]12OC(=O)[C@]1([C@@H](O)[C@@H]1C=CCCC1)NC(=O)[C@H]2CCCl,outcome,[1],inactive
same,Potency,[2],inactive
CCNC(=O)C[C@@H]1N=C(c2ccc(Cl)cc2)c2cc(OC)ccc2-n2c(C)nnc21,outcome,[1],inactive
same,Potency,[2],inactive
C[C@@H]1CC[C@H]2[C@@H](C)C(=O)O[C@@H]3O[C@@]4(C)CC[C@H]1[C@]32OO4,outcome,[1],inactive
same,Potency,[2],inactive
CCCC[N+]1(C)[C@H]2CC(OC(=O)[C@H](CO)c3ccccc3)C[C@H]1[C@H]1O[C@H]12 (stereo partly drawn),outcome,[1],inactive
same,Potency,[2],inactive
C[C@]12Cc3cn[nH]c3C[C@@H]1CC[C@@H]1[C@H]2CC[C@@]2(C)[C@H]1CC[C@]2(C)O,outcome,[1],inactive
same,Potency,[2],inactive
C1=C2CCCN[C@H]2[C@@H]2C[C@H]1[C@@H]1CCCCN1C2,outcome,[1],inactive
same,Potency,[2],inactive
CC(=Cc1csc(C)n1)[C@@H]1C[C@H]2O[C@]2(C)CCC[C@H](C)[C@@H](O)[C@@H](C)C(=O)C(C)(C)[C@@H](O)CC(=O)O1,outcome,[1],inactive
same,Potency,[2],inactive
C[C@@H]1O[C@@H](O[C@@H]2C=C3CC[C@@H]4[C@@H](CC[C@]5(C)[C@H](c6ccc(=O)oc6)CC[C@@]45O)[C@@]3(C)CC2)[C@H](O)[C@H](O)[C@H]1O,outcome,[1],inactive
same,Potency,[2],inactive
C#CC1(O)CCC2C3CCC4=CC(=O)CCC4(C)C3CCC21C (stereo not drawn),outcome,[1],inactive
same,Potency,[2],inactive
COc1cc([C@@H]2c3cc4c(cc3[C@@H](O)C3COC(=O)C32)OCO4)cc(OC)c1O (stereo partly drawn),outcome,[1],inactive
same,Potency,[2],inactive
C[C@](O)(COc1ccc(C#N)cc1)C(=O)Nc1ccc(C#N)c(C(F)(F)F)c1,outcome,[1],inactive
same,Potency,[2],inactive
O=S(=O)(CC1CS1)c1ccc(Oc2ccccc2)cc1 (stereo not drawn),outcome,[1],inactive
same,Potency,[2],inactive
COc1cccc2c1[C@]13CCN(CC4CC4)[C@H](C2)[C@]1(OC)CCC(=O)C3,outcome,[1],inactive
same,Potency,[2],inactive
C[C@@H]1[C@H](O)[C@@H](C)C=CC=CCCC=CC=CC=CC=C[C@H](O[C@H]2O[C@@H](C)[C@H](O)[C@@H](N)[C@@H]2O)CC2O[C@](O)(C[C@@H](O)[C@H](O)CC[C@@H](O)C[C@@H](O)C[C@@H](O)CC(=O)O[C@H]1C)C[C@H](O)[C@H]2C(=O)O,outcome,[1],inactive
same,Potency,[2],inactive
CCN(CC)C(=O)c1ccc(C2=CC3(CCNCC3)Oc3cccc(O)c32)cc1,outcome,[1],inactive
same,Potency,[2],inactive
c1cc2c(cc1[C@H]1OC[C@H]3[C@H]1CO[C@H]3c1ccc3c(c1)OCO3)OCO2,outcome,[1],inactive
same,Potency,[2],inactive
COc1ccc(CC2NCCc3cc(OC)c(OC)cc32)cc1OC (stereo not drawn),outcome,[1],inactive
same,Potency,[2],inactive
CC(N[C@H]1C[C@H]1c1ccccc1)c1ccc2c(c1)OCCO2 (stereo partly drawn),outcome,[1],inactive
same,Potency,[2],inactive
COc1ccc(C(=O)c2c(C)n(CCN3CCOCC3)c3cc(I)ccc23)cc1,outcome,[1],inactive
same,Potency,[2],inactive
O=C1CCC[C@@H]2[C@H]3CCCN4CCC[C@@H](CN12)[C@@H]34,outcome,[1],inactive
same,Potency,[2],inactive
CN(C)NC(=O)CCC(=O)O,outcome,[1],inactive
same,Potency,[2],inactive
c1ccc2c(CN3CCNCC3)cccc2c1,Potency,[3],inactive
same,max response,[4],15%
Clc1ccc(C(c2ccc(Cl)cc2)n2cc[n+](CC(OCc3ccc(Cl)cc3Cl)c3ccc(Cl)cc3Cl)c2)cc1 (stereo not drawn),Potency,[3],inactive
same,Potency,[5],inactive
same,max response,[4],-14.7%
